Assay [1] can be described thus: qHTS assay for measurement of the activity of small molecule inhibitors on Zika virus induced Caspase-3 activity in human astrocytoma cells (AID 1224859). The method, boiled down:
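A cell-based luminescent caspase-3/7 assay used SNB-19 cells infected with ZIKV (2 FFU/cell) for 6 h following 1 h compound pretreatment.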

The nature of assay [2]: qHTS assay to identify small molecule inhibitors of chordoma cells - UCH-1 (AID 1259355). Also: nearly all actives have a fitted effect of over 55% in size. Also: potency is read from the fitted curve at half-maximal effect; series mostly up to about 46 µM. A digest of the protocol: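 A 48hr growth-inhibition format: each drug tested at 15 concentrations together with added auranofin, camptothecin, doxorubicin, rubitecan and topotecan, with cell viability quantified as CellTiter-Glo luminescence.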
Assay [3] can be described thus: qHTS assay to identify small molecule inhibitors of chordoma cells - UCH-2 (AID 1259356). Also: potency is read from the fitted curve at half-maximal effect.
Assay [4] is described as follows: P-glycoprotein substrates identified in KB-8-5-11 adenocarcinoma cell line, qHTS therapeutic library screen (AID 1346987). Also: nearly all actives have a fitted effect of over 65% in size. Also: potency is read from the fitted curve at half-maximal effect. A digest of the protocol: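 Luminescence from CellTiter-Glo, read 5 min after addition, quantified survival of KB-8-5-11 (P-gp-overexpressing) cells exposed to compounds for 72 h. AC50 was derived from concentration-response curves.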
Assay [5] can be described thus: NS1 protein of Zika virus - qHTS assay to identify small molecule inhibitors in human HEK 293 cells (AID 1347053). Also: series mostly up to about 46 µM; nearly all actives have a fitted effect of over 55% in size. The method, boiled down: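 TR-FRET signal from two anti-ZIKV NS1 antibodies quantified NS1 in HEK 293 cells 24 h after MR766 infection at MOI = 0.5; compounds were added 1 h before virus. Uninfected cells and infected cells defined the NS1 normalization range.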

The nature of assay [6]: qHTS of pediatric cancer cell lines to identify multiple opportunities for drug repurposing: Primary screen for TC32 cells (AID 1347089). Also: nearly all actives have a fitted effect of over 60% in size. Also: potency is read from the fitted curve at half-maximal effect. A digest of the protocol: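 In the primary qHTS, MIPE compounds were tested at 11 concentrations (0.78 nM to 46 µM) and NPC compounds at 8 (0.59 nM to 46 µM) on TC32 cells for 48 h. CellTiter-Glo luminescence gave viability.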
A short description of assay [7]: qHTS of pediatric cancer cell lines to identify multiple opportunities for drug repurposing: Primary screen for DAOY cells (AID 1347090). Also: nearly all actives have a fitted effect of over 55% in size. Also: potency is read from the fitted curve at half-maximal effect. The method, boiled down: (§1)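 Eight- or eleven-point concentration series, 48 h treatment at 37 degrees C in growth media; readout CellTiter-Glo luminescence. Potency and efficacy were taken from the concentration-response curves.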

Assay [8] is described as follows: qHTS of pediatric cancer cell lines to identify multiple opportunities for drug repurposing: Primary screen for SJ-GBM2 cells (AID 1347091). Also: potency is read from the fitted curve at half-maximal effect. A digest of the protocol: as §1
The nature of assay [9]: qHTS of pediatric cancer cell lines to identify multiple opportunities for drug repurposing: Primary screen for A673 cells (AID 1347092). Also: nearly all actives have a fitted effect of over 45% in size. Also: potency is read from the fitted curve at half-maximal effect. A digest of the protocol: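 48 h compound exposure, A673, 500-1,000 cells/well, 37 degrees C/5% CO2. MIPE: 11-point, 0.78 nM-46 µM; NPC: 8-point, 0.59 nM-46 µM (final). Readout CellTiter-Glo luminescence after 15 min RT.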
Assay [10] in a line: qHTS of pediatric cancer cell lines to identify multiple opportunities for drug repurposing: Primary screen for BT-37 cells (AID 1347094). Also: potency is read from the fitted curve at half-maximal effect. The method, boiled down: (§2)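 Primary screen of approved and investigational compounds on cells in growth media at 37 degrees C, 5% CO2. MIPE set at 11-point and NPC set at 8-point dilutions; viability scored by ATP-based luminescence at 48 hours.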

Assay [11] in a line: qHTS of pediatric cancer cell lines to identify multiple opportunities for drug repurposing: Primary screen for NB-EBc1 cells (AID 1347095). Also: potency is read from the fitted curve at half-maximal effect. A digest of the protocol:
as §2

A short description of assay [12]: qHTS of pediatric cancer cell lines to identify multiple opportunities for drug repurposing: Primary screen for SK-N-MC cells (AID 1347093). Also: series mostly up to about 46 µM. The method, boiled down: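 Metabolically active cells were quantified by ATP-dependent luminescence (CellTiter-Glo, 15 min at room temperature) following 48 h treatment. Cells had been plated at 500-1,000 per well and settled for 5 h beforehand.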

Values without a mark were called inactive. Results filed as inconclusive are left out. Calls of active or inactive are those of the source. Calls follow the shape of the dose curve; as a rule, active = well fitted curve in the direction sought with a large enough effect; inconclusive = small, poorly fitted or top-dose-only effect, or another doubt; inactive = no such curve, though single readings can be large; an effect the other way counts as inactive or inconclusive.

In the case of `COc1cc(C(=S)N2CCOCC2)ccc1O`, in assay [1], the outcome was inactive. For the same compound, the Potency entry in assay [2], in assay [3], in [4], in [5], in assay [6] and in assay [7] was “inactive” each time. Also, the Potency result in [8], in assay [9], in [10] and in assay [11] was “inactive” each time.
Consider `Cc1cc(-c2ccccc2)nnc1NCCN1CCOCC1`, for which, in assay [1], the compound was classed as inactive. Moreover, the Potency result in assay [2], in assay [3], in assay [4], in assay [5], in [6] and in assay [7] was “inactive” in each case. Besides, the Potency entry in assay [8], in assay [9], in assay [12], in assay [10] and in assay [11] was “inactive” each time.
Consider `O=C(O)C1(C(=O)O)CCC1.[NH2-].[NH2-].[Pt+2]`, for which the compound was classed as inactive in [1]. The Potency result in assay [2], in assay [3], in [4], in assay [5], in assay [6] and in [7] was “inactive” in each case. In addition, the Potency result in assay [8], in assay [9], in [12], in assay [10] and in assay [11] was “inactive” each time.
In the case of `CC[N+](C)(CC)CCOC(=O)C(O)(c1ccccc1)C1CCCCC1` (centres undefined), the result in assay [1] was inactive. Also, the Potency entry in assay [2], in [3], in assay [4], in [5], in assay [6] and in assay [7] was “inactive” in each case. Further, the Potency entry in [8], in assay [9], in [12], in [10] and in assay [11] was “inactive” in each case.
Consider `CC1CCc2c(N3CCC(O)CC3)c(F)cc3c(=O)c(C(=O)O)cn1c23` (centres undefined), for which the compound was classed as inactive in assay [1]. The Potency entry in assay [2], in assay [3], in assay [4], in [5], in assay [6] and in [7] was “inactive” throughout. Further, the Potency result in assay [8], in assay [9], in [12] and in assay [11] was “inactive” in each case.
Consider `CCOC(=O)[C@H](CCc1ccccc1)N[C@@H](C)C(=O)N1[C@H](C(=O)O)C[C@@H]2CCC[C@@H]21`, for which the compound was called inactive in assay [1]. Also, the Potency entry in assay [2], in [3], in assay [4], in assay [5], in [6] and in [7] was “inactive” in each case. Further, the Potency result in [8], in [9], in assay [10] and in assay [11] was “inactive” throughout.
Take `C[C@H]1O[C@@H](O[C@H]2CC[C@@]3(C)[C@H](CC[C@@H]4[C@@H]3C[C@@H](O)[C@]3(C)[C@@H](C5=CC(=O)OC5)CC[C@]43O)C2)C[C@H](O)[C@@H]1O[C@H]1C[C@H](O)[C@H](O[C@H]2C[C@H](O)[C@H](O[C@@H]3O[C@H](CO)[C@@H](O)[C@H](O)[C@H]3O)[C@@H](C)O2)[C@@H](C)O1`: the outcome in [1] was inactive. Moreover, the Potency in [2] is 708 nM (active); in assay [3], 580 nM (active); in assay [4], 651 nM (active); in [6], 374 nM (active); in [7], 266 nM (active); in [8] it was 84.1 nM (active). For the same compound, the figures for the Potency in [9], in assay [10] and in [11] were 266 nM (active), 123 nM (active) and 188 nM (active), respectively. Further, in assay [5], the Potency entry was “inactive”.
Consider `OC[C@H]1O[C@@H](Oc2ccc(O)cc2)[C@H](O)[C@@H](O)[C@@H]1O`, for which the call in assay [1] was inactive. Besides, the Potency entry in assay [2], in assay [3], in assay [4], in assay [5], in assay [6] and in [7] was “inactive” each time. Besides, the Potency entry in [8], in [9], in assay [10] and in assay [11] was “inactive” in each case.
With `OCCOCCN1CCN(C2=Nc3ccccc3Sc3ccccc32)CC1`, the call in assay [1] was inactive. For the same compound, the Potency entry in assay [2], in assay [3], in assay [4], in assay [5], in assay [6] and in assay [7] was “inactive” throughout. Also, the Potency result in assay [8], in assay [9], in assay [12] and in [11] was “inactive” in each case.
As to `CCc1ccc(C(=O)C(C)CN2CCCCC2)cc1` (centres undefined), the compound was called inactive in [1]. In addition, the Potency result in [2], in assay [3], in [4], in assay [5], in assay [6] and in assay [7] was “inactive” each time. The Potency entry in [8], in assay [9], in assay [12] and in assay [11] was “inactive” throughout.
In the case of `CCCCCCCCOc1ccc(C(=O)c2ccccc2)c(O)c1`, the call in [1] was inactive. The Potency result in assay [2], in [3], in assay [4], in assay [5], in [6] and in [7] was “inactive” in each case. Besides, the Potency result in assay [8], in assay [9], in [12] and in assay [11] was “inactive” each time.
Regarding `CCCCC(CC)COC(=O)c1ccc(N(C)C)cc1` (centres undefined), the compound was called inactive in assay [1]. Also, the Potency entry in assay [2], in [3], in [4], in assay [5], in [6] and in assay [7] was “inactive” each time. Moreover, the Potency result in assay [8], in [9], in assay [12] and in assay [11] was “inactive” throughout.
As for `O=C(Nc1ccc([N+](=O)[O-])cc1)Nc1ccc([N+](=O)[O-])cc1`, in assay [1], the compound was classed as inactive. Further, the Potency entry in [2], in assay [3], in assay [4], in assay [5], in [6] and in [7] was “inactive” each time. For the same compound, the Potency result in [8], in assay [9], in assay [12], in assay [10] and in assay [11] was “inactive” throughout.
Turning to `COc1cc(O)c(C(=O)c2ccccc2)cc1S(=O)(=O)O`, the compound was classed as inactive in [1]. The Potency result in assay [2], in [3], in assay [4], in assay [5], in [6] and in assay [7] was “inactive” in each case. Further, the Potency entry in assay [8], in [9], in assay [12], in [10] and in assay [11] was “inactive” throughout.
On to `C[N+]12CCC(CC1)C(OC(=O)C(O)(c1ccccc1)c1ccccc1)C2` (centres undefined), for which, in assay [1], the result was inactive. The Potency entry in assay [2], in [3], in [4], in [5], in assay [6] and in assay [7] was “inactive” in each case. Moreover, the Potency entry in assay [8], in [9], in assay [12] and in [11] was “inactive” in each case.
As to `CCOc1ccccc1C(N)=O`, the compound was called inactive in [1]. For the same compound, the Potency result in assay [2], in [3], in [4], in assay [5], in assay [6] and in [7] was “inactive” throughout. Also, the Potency entry in assay [8], in assay [9], in assay [12] and in assay [11] was “inactive” throughout.
For the compound `C[C@@H](O)[C@H]1C(=O)N2C(C(=O)O)=C(S[C@@H]3CN[C@H](CNS(N)(=O)=O)C3)[C@H](C)[C@H]12`, the call in assay [1] was inactive. In addition, the Potency entry in [2], in assay [3], in assay [4], in assay [5], in assay [6] and in [7] was “inactive” each time. In addition, the Potency entry in [8], in assay [9], in assay [10] and in assay [11] was “inactive” each time.
On to `Cc1ccc(S(=O)(=O)NC(=O)NC2CCCC2)cc1`, for which the compound was classed as inactive in assay [1]. Moreover, the Potency result in assay [2], in assay [3], in assay [4], in assay [5], in [6] and in assay [7] was “inactive” in each case. Also, the Potency result in assay [8], in assay [9], in [12] and in [11] was “inactive” throughout.
Regarding `c1ccc(CC2=NCCN2)cc1`, the outcome in assay [1] was inactive. Also, the Potency entry in assay [2], in assay [3], in assay [4], in [5], in [6] and in assay [7] was “inactive” throughout. Also, the Potency entry in assay [8], in [9], in assay [10] and in assay [11] was “inactive” each time.

(Values after PubChem BioAssay (NCATS).)
